Data from PubChem BioAssay (Tox21).
“And” between values parts separate entries of the source, which are not always exact repeats. Equal entries are not always repeated. Records with an inconclusive call do not appear. A call without a number means that no potency is given here. A structure can be active in one record and inactive in another. The source made the active and inactive calls. Calls follow the shape of the dose curve; as a rule, active = well fitted activation curve with a large enough effect in the repeat runs; inconclusive = weak or mixed curves; inactive = flat fitted curve, though single readings scatter.

Assay: A CellTox Green Cytotoxicity Assay to monitor cytotoxicity in HepG2 cells - 16 hour (AID 1224876); also: nearly all actives have a fitted effect of over 45% in size
Conditions: CellTox Green fluorescence; series mostly up to 76.8 µM
Description: National Center for Advancing Translational Sciences [NCATS]
NIH Chemical Genomics Center [NCGC]
U.S. Environmental Protection Agency [EPA]
National Institutes of Environmental Health Sciences [NIEHS]
National Toxicology Program [NTP]
Cell-based models are critical for drug discovery. Determining the natural cytotoxic effects resulting from test compounds is an essential research activity. A CellTox Green Cytotoxicity Assay to monitor cytotoxicity in real time of continues cell culture during 40 hours of the compound treatment was used to screen Tox21 10K library compounds in HepG2 cells. CellTox Green Cytotoxicity Assay is a nonlytic, homogeneous, biofluorescent method to measure cytotoxicity in cell culture after experimental manipulation. The assay system uses a proprietary asymmetric cyanine dye that is excluded from viable cells but preferentially stains the dead cell's DNA. […] Viable cells produce no appreciable increases in fluorescence. Therefore, the fluorescence signal produced by the binding interaction with dead cell DNA is proportional to cytotoxicity.
The mixture of HepG2 cell suspension and reagents were dispensed at 600cells/6 ul/well in 1536-well tissue culture treated black solid bottom plates using a Multidrop dispenser. After the assay plates were incubated at a 37 C/5% CO2 incubator for 5 hours, 23 nL of compounds dissolved in DMSO, positive and negative controls was transferred to the assay plate by a pintool work station. The plates were incubated at 37 C for 40 hours. The fluorescence intensity were measured at 0h, 8h, 16h, 24h, 32h and 40h time points using ViewLux plate reader during compound treatment.
Potency is read from the fitted curve at half-maximal effect.

Row | Compound | Potency
1 | CC(=O)Oc1ccc(C(c2ccc(OC(C)=O)cc2)c2ccccn2)cc1 | inactive
2 | CC/C(=C(/CC)c1ccc(O)cc1)c1ccc(O)cc1 | inactive
3 | CC1(C)C(C=C(Cl)Cl)C1C(=O)OCc1cccc(Oc2ccccc2)c1 (stereo not given) | inactive
4 | CC[C@]12CCCN3CCc4c(n(c5ccccc45)[C@@](O)(C(=O)OC)C1)[C@@H]32 | inactive
5 | CC(=O)[C@@]1(O)CC[C@H]2[C@@H]3C[C@H](C)C4=CC(=O)C=C[C@]4(C)[C@@]3(F)[C@@H](O)C[C@@]21C | inactive
6 | CN1CCOCC1 | inactive
7 | Cc1ccc(C(C)(C)C)c(O)c1 | 38.9 µM (active)
8 | CCC(Cc1c(I)cc(I)c(N)c1I)C(=O)O (stereo not given) | inactive
9 | CC(=O)[C@H]1CC[C@H]2[C@@H]3CC=C4C[C@@H](O)CC[C@]4(C)[C@H]3CC[C@]12C | inactive
10 | O=C(O)CCCCCCCCCCCC(=O)O | inactive
11 | C=C[Si](OCCOC)(OCCOC)OCCOC | inactive
12 | C[N+](C)(C)CCO | inactive
13 | C=CCCCCCCCCCC | inactive
14 | C=CCNCC=C | inactive
15 | Nc1ccc(N)c(Cl)c1 | inactive and 27.5 µM (active)
16 | CC1(C)NC(=O)N(c2ccc([N+](=O)[O-])c(C(F)(F)F)c2)C1=O | inactive
17 | CC(C)(Oc1ccc(Cl)cc1)C(=O)O | inactive
18 | C[C@]12CC[C@@H]3c4ccc(O)cc4CC[C@H]3[C@@H]1CC[C@H]2O | inactive
19 | c1ccc2c(c1)ccc1ncccc12 | inactive
20 | C=C[C@H]1CN2CC[C@H]1C[C@H]2[C@H](O)c1ccnc2ccc(OC)cc12 | inactive

Row | Compound | Potency
21 | Brc1nc2ccccc2s1 | inactive
22 | c1ccc2ncccc2c1 | inactive
23 | Cc1ccc(C)c(O)c1 | inactive
24 | Nc1cc([N+](=O)[O-])ccc1C(=O)O | inactive
25 | ClC/C=C/CCl | inactive
26 | Cc1cccc(Nc2ccccc2C(=O)O)c1C | inactive
27 | CN(Cc1cnc2nc(N)nc(N)c2n1)c1ccc(C(=O)N[C@@H](CCC(=O)O)C(=O)O)cc1 | inactive
28 | Cc1ccc(N)c([N+](=O)[O-])c1 | inactive
29 | OC[C@H]1O[C@@H]2O[C@H]3[C@H](O)[C@@H](O)[C@@H](O[C@H]4[C@H](O)[C@@H](O)[C@@H](O[C@H]5[C@H](O)[C@@H](O)[C@@H](O[C@H]6[C@H](O)[C@@H](O)[C@@H](O[C@H]7[C@H](O)[C@@H](O)[C@@H](O[C@H]1[C@H](O)[C@H]2O)O[C@@H]7CO)O[C@@H]6CO)O[C@@H]5CO)O[C@@H]4CO)O[C@@H]3CO | inactive
30 | O=C(O)COCCN1CCN(C(c2ccccc2)c2ccc(Cl)cc2)CC1 (stereo not given) | inactive
31 | CC(C)[C@@H]1CC[C@@H](C)CC1=O | inactive
32 | C=C[C@H]1CN2CC[C@H]1C[C@@H]2[C@@H](O)c1ccnc2ccc(OC)cc12 | inactive
33 | CN(C)CCCN1c2ccccc2Sc2ccc(Cl)cc21 | 49 µM (active) and 21.3 µM (active)
34 | Nc1ccc2c(c1)C(=O)c1ccccc1C2=O | inactive
35 | CCC/C=C/C=O | inactive
36 | Oc1c(Cl)ccc(Cl)c1Cl | inactive
37 | C[C@]12C=CC(=O)C=C1CC[C@H]1[C@@H]3C[C@@H](O)[C@](O)(C(=O)CO)[C@@]3(C)C[C@H](O)[C@@]12F | inactive
38 | Cc1ccc(C(C)(C)C)cc1 | inactive
39 | CCCCCC1C(=O)CCC1CC(=O)OC (stereo not given) | inactive
40 | Nc1ccc2c(O)cc(S(=O)(=O)O)cc2c1 | inactive
